For 14 compounds, inhibition results are on record in PubChem BioAssay AID652154 (Broad Institute, 2013).

SMILES strings stand for the structures. Screen size: about 360,000 compounds; about 4,200 (1.2%) were called active.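 The calls were made as follows: active = mean replicate inhibition at least 60% with every replicate also reaching 60%; inconclusive = only one of the two criteria is met; inactive = mean below 60% and not all replicates reaching 60%.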 This excerpt belongs to a sample that is enriched for actives.

This assay in a line: PAX8 transcriptional activity inhibition in RMG-I – RMG-I cells, luciferase, single concentration, primary screen (AID 652154).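 Also: luciferase light reporting Pax8 driven TPO promoter activity; plate controls were median of neutral control wells for no effect and mitoxantrone controls for full effect.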 The note with it: RMG-I TPO-luciferase reporter, SteadyGlo, 24 h; at 12.6 µM; stronger effect = higher value.
Regarding `Cc1ccc(Oc2cc(NC(=O)CCCn3nc(C)c([N+](=O)[O-])c3C)cc([N+](=O)[O-])c2)cc1`, the inhibition was 84.6% (active).

For the compound `COc1ccc(S(=O)(=O)Nc2ccc3c(c2)C(=O)N([C@@H](C)CO)C[C@H](C)[C@@H](CN(C)S(=O)(=O)c2ccc(F)cc2)OCCCC[C@H](C)O3)cc1`, the inhibition was 68.7% (active).

Consider `C[C@@H]1CCCCO[C@@H](CN(C)Cc2ccc(C(=O)O)cc2)[C@H](C)CN([C@H](C)CO)C(=O)c2cc(NS(=O)(=O)c3cccs3)ccc2O1`, for which the inhibition was 0.438% (inactive).

In the case of `C[C@@H]1CN([C@H](C)CO)S(=O)(=O)c2ccc(C#CC3CCCC3)cc2O[C@@H]1CN(C)Cc1cccnc1`, the inhibition is 31.1% (inactive).

As to `C[C@H]1CCCCO[C@H](CN(C)CC2CCCCC2)[C@@H](C)CN([C@@H](C)CO)C(=O)c2cc(NS(=O)(=O)c3ccc(Cl)cc3)ccc2O1`, the inhibition was 68.9% (active).

For the compound `Nc1nc2c(ncn2[C@@H]2O[C@H](C(=O)N[C@H](Cc3ccccc3)C(=O)NCC3CCCCC3)[C@@H](O)[C@H]2O)c(=O)[nH]1`, the inhibition is -4.88% (inactive).

In the case of `C[C@@H]1CCCCO[C@@H](CN(C)Cc2ccccc2)[C@H](C)CN([C@H](C)CO)C(=O)c2cc(NC(=O)Nc3cccc4ccccc34)ccc2O1`, the inhibition is 73.4% (active).

As for `CC(C)(C)OC(=O)NCCCCCNC(=O)c1nc[nH]c1C(=O)NCc1ccccc1`, the inhibition is 8.72% (inactive).

Take `C[C@H](CO)N1C[C@H](C)[C@@H](CN(C)C)OCCCC[C@H](C)Oc2ccc(NC(=O)C3CCCCC3)cc2C1=O`: the inhibition is -11.4% (inactive).

Regarding `CC(C)NC(=O)N(C)C[C@@H]1Oc2ccc(N(C)C)cc2CC(=O)N([C@H](C)CO)C[C@@H]1C`, the inhibition was -4.65% (inactive).

Take `Cc1cccc(-c2nc3ccc(C(=O)NCCN4CCN(C)CC4)cc3nc2-c2cccc(C)c2)c1`: the inhibition was 50.9% (inactive).

In the case of `O=C(c1ccncc1)N1CCCCN2[C@H](CO)[C@@H](c3ccc(C#Cc4ccccn4)cc3)[C@H]2C1`, the inhibition was 5.08% (inactive).

Regarding `CN1CCCCN2[C@@H](CO)[C@@H](c3ccc(C4=CCCC4)cc3)[C@@H]2C1`, the inhibition was -5.77% (inactive).

Take `C[C@H](NC(=O)C[C@@H]1CC[C@@H]2[C@H](COC[C@@H](O)CN2C(=O)Nc2cc(Cl)cc(Cl)c2)O1)c1ccccc1`: the inhibition is 49.2% (inactive).
